Hit rate of the full screen: of about 310,000 compounds, about 14,000 (4.5%) showed an effect of 50% or more. The effect is printed as a negative number. Shown is part of a subset that was picked to be rich in strong results.
molecular target: human ether-à-go-go-related gene (hERG) potassium channel (human, UniProt Q12809); experiment: primary screen, population patch clamp on CHO cells stably expressing hERG; higher = less effect of the substance
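Also: peak tail current of the secondary pulse compared with the same well before compound.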

Chain of human ether-à-go-go-related gene (hERG) potassium channel (Q12809 whole entry, looked up): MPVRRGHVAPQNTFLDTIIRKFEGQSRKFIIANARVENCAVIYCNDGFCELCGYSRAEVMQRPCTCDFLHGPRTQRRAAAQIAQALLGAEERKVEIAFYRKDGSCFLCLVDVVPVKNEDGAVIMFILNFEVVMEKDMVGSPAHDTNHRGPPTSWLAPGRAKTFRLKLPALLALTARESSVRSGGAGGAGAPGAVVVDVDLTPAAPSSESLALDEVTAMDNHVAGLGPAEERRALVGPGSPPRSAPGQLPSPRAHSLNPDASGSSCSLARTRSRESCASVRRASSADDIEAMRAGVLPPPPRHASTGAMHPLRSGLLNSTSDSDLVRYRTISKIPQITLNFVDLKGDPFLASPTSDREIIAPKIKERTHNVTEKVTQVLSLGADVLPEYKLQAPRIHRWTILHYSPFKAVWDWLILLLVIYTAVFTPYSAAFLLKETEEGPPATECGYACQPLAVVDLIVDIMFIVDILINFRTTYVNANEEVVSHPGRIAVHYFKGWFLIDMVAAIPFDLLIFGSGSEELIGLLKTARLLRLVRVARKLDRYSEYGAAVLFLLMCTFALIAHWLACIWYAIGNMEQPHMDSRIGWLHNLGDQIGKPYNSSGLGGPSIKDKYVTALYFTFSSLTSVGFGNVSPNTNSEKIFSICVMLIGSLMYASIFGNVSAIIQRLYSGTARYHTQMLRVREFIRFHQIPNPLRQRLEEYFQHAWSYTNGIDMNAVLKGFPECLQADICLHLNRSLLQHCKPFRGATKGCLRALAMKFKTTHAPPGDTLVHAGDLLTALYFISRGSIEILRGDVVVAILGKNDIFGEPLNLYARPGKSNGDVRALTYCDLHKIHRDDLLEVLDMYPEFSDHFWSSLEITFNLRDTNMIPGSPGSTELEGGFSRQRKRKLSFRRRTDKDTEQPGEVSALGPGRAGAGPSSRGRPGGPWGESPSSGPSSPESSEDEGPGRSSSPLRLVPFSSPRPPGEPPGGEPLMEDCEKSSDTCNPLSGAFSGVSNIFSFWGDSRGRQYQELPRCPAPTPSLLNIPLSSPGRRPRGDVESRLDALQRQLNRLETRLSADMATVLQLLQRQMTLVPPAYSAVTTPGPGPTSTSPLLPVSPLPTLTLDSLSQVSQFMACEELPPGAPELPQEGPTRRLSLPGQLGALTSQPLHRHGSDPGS

SMILES	hERG current change (%, negative = inhibition) at 10uM
CCN(CC(=O)Nc1c(F)cccc1F)C(=O)CCNC(=O)c1ccc([N+](=O)[O-])cc1	-55.4%
CC(=O)c1ccc(OCCCC(=O)N2CCN(S(=O)(=O)c3ccc(C)cc3C)CC2)cc1	-40.8%
Cc1ccccc1NC(=O)Cn1nc(C(F)(F)F)cc1C1CC1	8.48%
COc1ccc(S(=O)(=O)Nc2ccccc2C)cc1	0.614%
COc1ccc(N2C(=O)CC(N3CCN(c4ccc(Cl)cc4)CC3)C2=O)cc1 (stereo not shown)	-4.94%
COc1ccc(-n2c(SC(C)C(=O)N3CCOCC3)nc3ccccc3c2=O)cc1 (stereo not shown)	6.84%
Cc1ccc(OCC(O)CNS(=O)(=O)c2ccccc2C(=O)N2CCCCC2)cc1 (stereo not shown)	-13.9%
Cc1cc(C)nc(N(C#N)Cc2ccccc2)n1	-4.34%
COc1ccccc1C(=O)NCCC(=O)Nc1nc2ccccc2[nH]1	-12.6%
CC(CC(=O)N1CCN(c2ccccc2)CC1)S(=O)(=O)c1ccc2c(c1)NC(=O)CS2 (stereo not shown)	-34.6%
COc1ccccc1OCc1nnc(SCC(=O)NCc2ccco2)n1-c1ccccc1	-9.19%
Cc1c(C(=O)NN2CCOCC2)oc2ccccc12	16.5%
COCCNC(=O)c1sc2nc(-c3ccccc3)cn2c1C	-11.5%
COc1cccc(N2CCN(C(=O)CC(C)(C)CC3=NS(=O)(=O)c4ccccc4N3)CC2)c1	-6.09%
COCCn1c(=S)[nH]c2cc(C(=O)NCCCN3CCOCC3)ccc2c1=O	8.93%
O=C(c1cccc(Br)c1)N1CCN(C(=O)c2cccc(Br)c2)CC1	-28.5%
C/C(=N\NC(=O)c1ccccc1O)C1CC1	-62.2%
COc1cc2c(cc1OC)C(C)N(CCc1ccc(Cl)cc1)CC2.O=C(O)/C=C\C(=O)O (stereo not shown)	-70.2%
CC1CCN(C(=O)C2CCN(CC(C)c3ccccc3)CC2)CC1.O=C(O)C(=O)O (stereo not shown)	-13.5%
FC(F)(F)c1ccc(N2CCN(c3cc(-c4ccccc4)nc4ncnn34)CC2)nc1	-65.1%
COc1cc(C(=O)N2CCN(c3ccccc3Cl)CC2)ccc1OCC(=O)N1CCOCC1	-28.6%
COc1ccc(NC(=S)N(CCCN2CCC(C)CC2)Cc2cccs2)cc1Cl	-73.1%

SMILES	hERG current change (%, negative = inhibition) at 10uM
C/C(=C/c1ccccc1)C(=O)N1CCN(c2ccccc2)CC1	-16.2%
COc1cc(-c2nc3cnccn3c2Nc2ccccc2)ccc1O	-0.787%
COC(=O)CN(c1ccc(Cl)cc1C)S(C)(=O)=O	13.9%
Cc1cc(CSc2nc(C)cc(=O)[nH]2)c2ncccc2c1	-3.07%
O=C(CNC(=O)OCc1ccccc1)Nc1ccc(Br)cc1C(=O)c1ccccc1	-15.1%
Cc1ccc(S(=O)(=O)N(CCCO)CC(O)CON=C2c3ccccc3-c3ccccc32)cc1 (stereo not shown)	14.4%
CCOP(=O)(O)c1cccc(OCCOCCOc2cccc(P(=O)(O)OCC)c2)c1	4.45%
COc1ccc(/C=C(\NC(=O)/C=C/c2ccco2)C(=O)NCCc2nc3ccccc3[nH]2)cc1	-56.6%
CCN1CCCC1CNC(=O)c1cc2cc(OC)c(OC)cc2[nH]1 (stereo not shown)	16.6%
CCCC(=O)NC(=S)Nc1cccc(NC(=O)c2ccccc2Cl)c1	-3.15%
O=C(COc1ccc(Cl)cc1Cl)N1CCN(c2ccccn2)CC1	-33.3%
Cc1cc(C(=O)OCC(=O)c2cccs2)c2ccccc2n1	24.1%
CSc1nc(-c2ccc(Cl)cc2)c(C#N)c(=O)[nH]1	13.1%
O=C(NCC1(N2CCOCC2)CCCCC1)c1cccc(S(=O)(=O)Nc2ccc(F)cc2)c1	-44.1%
CC(C)(C)NC(=O)CN(C(=O)C1CSC(=O)C1)c1ccccc1F (stereo not shown)	-0.923%
CC(C)c1cc(C(=O)N/N=C/c2cccnc2)cs1	-31.9%
CCN1CCN(CCCNC(=O)CCC(=O)N2CCOc3ccc(Cl)cc32)CC1	-5.48%
Cl.c1coc(CNc2ncnc3ccccc23)c1	2.88%
O=C(NCCN1CCCCC1)Nc1ccc(Cl)cc1	-33.7%
Cn1c(COc2ccccc2)nnc1SCc1nc2ccccc2[nH]1	-9.92%
N#Cc1ccc(CSc2nnc(-c3ccncc3)n2CCc2ccccc2)cc1	-74.1%
O=C(c1cccc(Cl)c1)N1CCN(Cc2ccccc2)CC1	-8.35%

SMILES	hERG current change (%, negative = inhibition) at 10uM
O=C1c2ccccc2C(=O)N1CCCn1c(=O)oc2ccccc21	11.4%
O=C(COc1ccc2ccccc2c1)Nc1ccccc1C(=O)O	26.6%
COc1ccc(NC(=O)c2cc([N+](=O)[O-])ccc2O)cc1	-57.6%
COC(=O)c1ccc(CN2CCCC(CO)(Cc3ccc(F)cc3F)C2)cc1 (stereo not shown)	-42.3%
COc1ccc(/C(C)=N/NC(=O)c2cc(-c3cccnc3)nc3ccccc23)cc1	10.6%
O=C(O)c1cc([N+](=O)[O-])ccc1N1CCC(Cc2ccccc2)CC1	-4.42%
Cc1cccn2c(=O)c3cc(C(=O)NCc4ccco4)c(=N)n(C(C)C)c3nc12	-77.6%
COc1ccc(C(=O)/C=C/N(C)C)cc1OC	7.92%
O=c1cc(CSc2nnc(-c3cccs3)n2Cc2ccccc2)nc2sc3ccccc3n12	-53.5%
COC(=O)c1ccc2c(c1)S(=O)(=O)NC(=NCc1ccco1)S2	-23.8%
NC(=O)c1nsc(C(=O)N(CCCN2CCOCC2)C(C(=O)NC2CCCCC2)c2ccc(Cl)cc2)c1N (stereo not shown)	-42.8%
CN1CCN(C(=O)c2ccc3c(c2)N(Cc2cccc(Cl)c2)C(=O)c2ccccc2S3(=O)=O)CC1	10.8%
Cc1ccc(S(=O)(=O)N2CCN(CC(=O)N/N=C/c3ccc(C)o3)CC2)cc1	-38.9%
COCCNc1nc(-c2ccccc2)nc2ccccc12.Cl	-32.5%
CC(C)CNS(=O)(=O)c1ccc(OCC(=O)NCc2ccco2)cc1	-11.6%
CCOC(=O)C1(Cc2ccccc2)CCCN(Cc2ccncc2)C1 (stereo not shown)	-17.4%
O=C(CSc1nnc(-c2cccnc2)n1CCN1CCCCC1)Nc1cccc(Cl)c1	-79.8%
c1cn(CCCNc2ncnc3sc4c(c23)CCC4)cn1	-37.5%
COc1ccc(S(=O)(=O)N(CCCN2CCOCC2)Cc2ccc(OC)c(OC)c2)cc1	-39.9%
CSc1nc(NCc2ccco2)c2c3c(sc2n1)CN(C)CC3	-75%
CCOC(=O)NNC(=O)CCn1c2c(c3ccccc31)CCCC2	-16.4%
COc1ccccc1-c1cc(C(=O)NCc2ccc(Cl)cc2)no1	3.64%

SMILES	hERG current change (%, negative = inhibition) at 10uM
Cc1ccc(CN2CCN(C/C(Cl)=C/c3ccccc3)CC2CCO)o1 (stereo not shown)	-45.2%
COc1ccc(NC(=O)CC2C(=O)N(c3cccc(OC)c3)C(=O)N2C2CCCCC2)cc1 (stereo not shown)	13.4%
COc1ccc(C(CNC(=O)c2cc3ccccc3o2)N2CCCCC2)cc1 (stereo not shown)	-51.6%
CCOCCCNCc1ccc(OCc2ccccc2C)c(OC)c1.Cl	-24.4%
CCOc1cc(CNCCc2ccc(S(N)(=O)=O)cc2)ccc1OCC(=O)NC1CCCCC1.Cl	-36.3%
CSc1ccc(S(=O)(=O)NCC(=O)OCC(=O)NCc2ccco2)cc1[N+](=O)[O-]	-61.7%
O=C(c1ccco1)N1CCN(Cc2cc(=O)c(OCc3ccccc3F)co2)CC1	-30.4%
O=c1[nH]c(=O)n(Cc2ccc(F)cc2)c(O)c1C=NCC1CCCO1 (stereo not shown)	-13%
CCn1ncc([C@@H]2C[C@H]3CN(Cc4ccccc4C)C(=O)[C@]34CCCN24)c1C	17.7%
CC1(C)Cc2c(cnn2-c2ccc(F)cc2)C(NC(=O)C2=NNC(=O)CC2)C1 (stereo not shown)	-68.4%
O=C(COc1ccc(/C=N/NC(=O)c2ccccc2O)cc1)Nc1ccc([N+](=O)[O-])cc1	13.7%
O=C(CCN1C(=O)c2ccccc2C1=O)N1CCCCCC1	0.431%
CN(C)CCN(C(=O)C1CCCCC1)c1nc2cc3c(cc2s1)OCO3.Cl	-9.7%
CC(=O)c1ccc(OCC(O)CNCc2ccc3c(c2)OCO3)cc1 (stereo not shown)	-26.1%
CC(=O)N1CCN(c2ccccc2NC(=O)c2cccs2)CC1	-43.8%
Cc1ccc2sc(NNC(=O)c3cc(-c4cccs4)nc4ccccc34)nc2c1C	16.3%
COCC(C)N1CCC(Oc2ccc(C(=O)N3CCCC3)cc2)CC1 (stereo not shown)	5.11%
COc1ccc(/C=N/NC(=O)c2cc(C)n(-c3ccccc3)c2C)cc1OC	-53.2%
Cc1csc(NC(=O)CSc2nnc(-c3ccoc3C)o2)n1	4.99%
COc1ccccc1NC(=O)C(C)Sc1nc2ccccc2c(=O)n1CC1CCCO1 (stereo not shown)	-37.2%
CCCn1ncc(CN2CCN(CCc3ccccc3)C(CCO)C2)c1C (stereo not shown)	-46.9%
Cc1ccc(C(CNC(=O)c2ccco2)N2CCN(C)CC2)cc1 (stereo not shown)	-11.1%

— article PMC4336329 (PLoS ONE, 2015)
